Screens deposited in PubChem BioAssay by DiRusso Lab, Biochemistry Department, University of Nebraska.
Chlamy TAG – inducers of triacylglycerol accumulation in Chlamydomonas reinhardtii algae; hit rate 0.84% among 44,000; AID 1159537; calls only at 10 µM (by protocol); Chlamydomonas reinhardtii TAG, Nile Red fluorescence, 72 h; call rule not given here;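 note: hits raise Nile Red signal meaning more stored TAG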
Each line names hits and unclear results; the compound was inactive in the other large screens. The entries come from a sample that favours hits as a whole.

Cc1ccc(NC(=O)C(=O)NC2CC2)cc1C	none
Cc1sc2ncnc(SCC(=O)c3ccc(OC(F)F)cc3)c2c1C	none
CCOc1ccccc1C1C(C#N)=C(N)Oc2n[nH]c(C(C)(C)C)c21 (centres undefined)	none
CC1CCc2c(sc(NC(=O)c3ccccc3[N+](=O)[O-])c2C(N)=O)C1 (centres undefined)	none
Cc1ccc(S(=O)(=O)c2ccc(O)c(O)c2)cc1	none
CCOC(=O)N1CCN(CC(O)COc2ccc(Cl)cc2Cl)CC1 (centres undefined)	none
CC1(C)CC1C(=O)Nc1ccccc1[N+](=O)[O-] (centres undefined)	none
COc1ccc(C(=O)NCCN2CCOCC2)cc1[N+](=O)[O-]	Chlamy TAG active
OCC1CCCN(Cc2ccc3c(c2)Cc2ccccc2-3)C1 (centres undefined)	none
COc1ccccc1OCCCOc1cccc(Br)c1	none
CC(C)NC(=O)c1ccccc1NC(=O)c1ccc(Br)cc1	Chlamy TAG active
O=C(Nc1ccccc1)Nc1ccc(CSc2ccccc2)cc1	none
NC(=O)C1CCN(C(=O)Cc2ccccc2)CC1	none
C=CCNC(=O)C(=O)Nc1cccc(Cl)c1Cl	none
Cc1ccc(COc2ccc(C=O)cc2)cc1	none
C=CCc1cc(C)ccc1OCCN1CCN(C)CC1	none
Cc1cc(C)c(NC(=O)C(C)NC2C3CC4CC(C3)CC2C4)c(C)c1 (centres undefined)	none
Cc1[nH]nc(-c2ccc(O)cc2O)c1-c1cnn(-c2ccccc2)c1	none
COc1ccc(CNC2CCCC2)cc1OC	none
Brc1ccccc1OCCCN1CCOCC1	none
CCC(C)c1ccccc1OCCOCCN1CCCC1 (centres undefined)	none
Brc1ccccc1OCCCCN1CCCCC1	none
CCOc1ccc(OCCOCCN2CCOCC2)cc1	none
COc1ccc(OCCSc2nc3ccccc3n2CCO)cc1	none
CCC1CCCCN1C(=O)c1cccc([N+](=O)[O-])c1C (centres undefined)	none
O=C(Nc1ccc([N+](=O)[O-])cc1)c1c(F)c(F)c(F)c(F)c1F	Chlamy TAG active
O=S(=O)(c1ccc(F)cc1)N1CCN(c2ccccc2)CC1	none
COc1ccc(CCNc2ncnc3ccc(Br)cc23)cc1OC	none
CN1CCN(C/C=C/c2ccc(N(C)C)cc2)CC1	none
N#Cc1c(-n2ncnc2-c2cccnc2)sc2c1CCCCC2	Chlamy TAG active
O=C(NCCc1ccc(Cl)cc1)C(=O)Nc1nccs1	Chlamy TAG active
CC(C)=CCC/C(C)=C/CN1CCCN(C)CC1	none
Cc1cc(OCc2nc(-c3cccnc3)no2)cc(C)c1Br	none
COc1ccc(Cl)cc1S(=O)(=O)NCc1cccnc1	none
CCN1CCC(N2CCN(c3ccc(Cl)cc3)CC2)CC1	Chlamy TAG active
CC1(C)CC(=O)C=C(NN2CCOCC2)C1	none
COc1ccccc1CN1CCOCC1	none
CCc1ccc(OCCOCCN2CCOCC2)cc1	Chlamy TAG active
O=C(Nc1cccc(-c2nc3ncccc3o2)c1)c1cccc(Br)c1	none
O=C(C1CCN(Cc2ccc3c(c2)OCO3)CC1)N1CCOCC1	none
CCCN(CCC)S(=O)(=O)c1ccc(NC(=O)c2ccccc2C)cc1	none
OC(COc1ccc(Cl)cc1Cl)CN1CCN(Cc2ccccc2)CC1 (centres undefined)	Chlamy TAG active
COc1ccc(CNC(=O)CSc2nnc(-c3cccc(OC)c3)n2C)cc1	none
Cc1cc(C)c(S(=O)(=O)N2CCN(c3ccccc3)CC2)cc1Br	none
O=C(c1cc(Br)ccc1Cl)N1CCN(Cc2ccc3c(c2)OCO3)CC1	none
COc1ccc(CNC2CCCC(C)C2)cc1 (centres undefined)	Chlamy TAG active
COC(=O)NC(c1ccc(F)cc1)C(Cl)(Cl)Cl (centres undefined)	none
O=C(Nc1cccc(F)c1)c1cccc(Cl)c1Cl	none
Clc1ccc(OCCCN2CCOCC2)c(Br)c1	Chlamy TAG active
Cc1ccccc1C(=O)Nc1ccc([N+](=O)[O-])cc1	none
Cc1cc(Cl)ccc1OCCCC(=O)NN1CCOCC1	none
Cc1ccc(NC(=O)CCC2CCCCC2)c([N+](=O)[O-])c1	none
COc1cc(Br)cc(CN2CCN(CCO)CC2)c1O	none
O=C(COc1ccc(Cl)cc1Cl)Nc1cccc(-c2nc3ncccc3o2)c1	none
Fc1ccccc1CSc1nc2ncccc2[nH]1	none
O=C(CN(c1cccc([N+](=O)[O-])c1)S(=O)(=O)c1ccccc1)NC1CC1	none
Cc1ccc(C(=O)Nc2ccncc2)cc1[N+](=O)[O-]	none
COc1ccc([N+](=O)[O-])cc1NS(=O)(=O)c1ccc(NC(C)=O)cc1	none
O=C(C1CCN(S(=O)(=O)c2ccc(F)cc2)CC1)N1CCCC1	none
Cc1cc(C)c(S(=O)(=O)N2CCN(C)CC2)cc1Br	Chlamy TAG active
CC(=O)c1c(C)nn2c3ccccc3n(CCN3CCCCC3)c12	none
CC(C(=O)NCc1ccc(Cl)cc1)N(c1ccccc1)S(C)(=O)=O (centres undefined)	Chlamy TAG active
